# Screening data deposited in PubChem by National Center for Advancing Translational Sciences (NCATS).
# This excerpt belongs to a sample that is enriched for hits.
# LmPK inhibitor – LmPK (Leishmania mexicana) enzyme inhibition; Potency, µM (series often up to 57.5 µM), without a hit: at the highest dose activity change, negative = inhibition, actives largely listed as inhibitors; purified LmPK, Kinase-Glo ATP luminescence, 1 h; 290,000 compounds, 0.37% hits; Q27686; note: potency is the fitted concentration of half-maximal effect; % is set by controls: 0 for no effect and ±100 for the full control effect
# Target sequence (Q27686 whole entry, looked up): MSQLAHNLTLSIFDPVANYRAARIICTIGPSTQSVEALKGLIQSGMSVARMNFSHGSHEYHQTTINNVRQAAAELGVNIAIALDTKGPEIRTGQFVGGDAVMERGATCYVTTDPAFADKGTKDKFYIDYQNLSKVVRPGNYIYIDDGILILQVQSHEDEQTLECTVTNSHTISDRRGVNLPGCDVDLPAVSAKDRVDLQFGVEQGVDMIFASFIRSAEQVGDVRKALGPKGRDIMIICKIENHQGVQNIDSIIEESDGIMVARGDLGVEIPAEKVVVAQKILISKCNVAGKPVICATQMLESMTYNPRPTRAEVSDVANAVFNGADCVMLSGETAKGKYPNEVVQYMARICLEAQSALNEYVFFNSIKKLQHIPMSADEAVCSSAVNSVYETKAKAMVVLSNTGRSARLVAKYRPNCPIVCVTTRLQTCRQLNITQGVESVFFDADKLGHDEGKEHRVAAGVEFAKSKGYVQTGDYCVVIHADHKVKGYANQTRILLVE
#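 Kinase-Glo luminescence read after 1 h RT reaction of 0.1 nM LmPK with 0.5 mM PEP and 0.1 mM ADP. Activity scaled between uninhibited and enzyme-free controls.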
# CHX counter – counter-screen for Shiga toxin inhibitors: cycloheximide protein synthesis inhibition; cell reporter, cycloheximide protein synthesis inhibition counterscreen; max response, %; 300,000 compounds, 12% hits; AID 2314; in the data active = max response mostly above about 13%, no sharp cut-off; inactive = mostly below about 14%; note: read at 38.3 µM for the half of the compounds with a filed dose; 0% is about no effect
# Shiga toxin inh – blocks Shiga toxin action in Vero cells | inhibition, % at 38.7 µM | AID 2315 | Vero cells, Shiga toxin protein synthesis inhibition reporter | 290,000 compounds, 9.2% hits; in the data active = inhibition mostly above about 28%, no sharp cut-off; inactive = mostly below about 43%; note: 0% is about no effect
# TbPYK inhibitor – T. brucei pyruvate kinase inhibition; Q57TT1; TbPYK enzyme, Kinase-Glo Plus ATP luminescence, 45 min; Potency, µM (top dose mostly 76.8 µM), without a hit: top-dose activity, negative = inhibition, usual class: inhibitors; 410,000 compounds, 0.12% hits; note: potency is the fitted concentration of half-maximal effect; % is set by controls: 0 for no effect and ±100 for the full control effect; nearly all actives have a fitted effect of over 50% in size
#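 Enzyme and substrate buffer are dispensed first and compound is pin-transferred. ADP at 130 uM final then starts the reaction, which runs 45 min at room temperature. Detection reagent is added for 10 min before luminescence is imaged.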
# NS1 function inh – inhibitors of influenza NS1 protein function. Potency, µM (series often up to 46.1 µM), for the others: at the highest dose activity, positive = more growth. 270,000 compounds, 0.4% hits; calls by dose curve; note: potency is the fitted concentration of half-maximal effect; actives are rising curves; nearly all actives have a fitted effect of over 50% in size
#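 S. cerevisiae expressing influenza A NS1, grown in glucose, washed, then diluted 1:100 into pH 6.0 -URA galactose medium with 23 nl compound. Growth recovery read as OD600; NS1-free strain serves as control.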
# SARS PLP yeast – SARS-CoV PLP inhibition in yeast | S. cerevisiae expressing SARS-CoV PLpro, growth rescue | Potency, µM (series often up to 32.9 µM), for inactives: top-dose activity, positive = growth rescue, hits mostly activators | 330,000 compounds, 0.19% hits; calls by dose curve; note: potency is the fitted concentration of half-maximal effect; 0% is about no effect; nearly all actives have a fitted effect of over 55% in size
# An asterisk follows results filed as active; ? = inconclusive; · = no result shown; + = active, no number; [ ] = remark or other dose. Unless noted, calls come from the whole dose curve; as a rule, active = well fitted curve in the direction sought with a large enough effect; inconclusive = small, poorly fitted or top-dose-only effect, or another doubt; inactive = no such curve, though single readings can be large; an effect the other way counts as inactive or inconclusive.
SMILES,LmPK inhibitor,CHX counter,Shiga toxin inh,TbPYK inhibitor,NS1 function inh,SARS PLP yeast
Cc1ccc(OCc2cc(C(=O)N(C)CCc3ccccn3)no2)cc1C,6%,83*,109*,-10%,-14%,-3%
C[C@H]1CN([C@@H](C)CO)C(=O)c2cc(NS(=O)(=O)c3ccc(Cl)cc3)ccc2O[C@@H]1CN(C)CC1CCCCC1,·,·,·,-7%,·,-2%
CCc1ccc(NC(=O)c2[nH]c(C)c(C(C)=O)c2C)cc1,-5%,42*,56*,-6%,-17%,-40%
O=C(O)c1cc(N/N=C/c2ccc3c(c2)OCCO3)ccc1Cl,4%,109*,116*,-7%,15%,-18%
Cc1[nH]c2ccc(C(=O)N3CCCCC3)cc2c1C,-5%,39*,107*,-2%,·,-1%
Cc1oc2cc3oc(=O)c(CCC(=O)NCCc4ccccc4F)c(C)c3cc2c1C,·,·,·,1%,·,·
O=C(/C=C/c1ccco1)N1CCc2ccccc21,7.9µM*,29*,59*,?,·,-13%
Cc1ccc(S(=O)(=O)N2CCN(CN3C(=O)CC4(CCCC4)C3=O)CC2)cc1,·,·,·,-6%,·,-5%
S=C(NCc1ccccn1)Nc1ccccc1,-6%,7,10,-10%,15%,6%
COc1cc(/C=N/NC(=O)c2ccncc2)ccc1OC(C)=O,-3%,-2,-11,-2%,11%,-3%
COc1cc(OC)cc(C(=O)Nc2ccc(Nc3ccccc3)cc2)c1,1%,21,8,-1%,-33%,-16%
CC(C)(C)c1ccc(OCCCn2ccnc2)cc1,1%,8.4*,15,16%,-11%,-5%
C=CCN(c1ccccc1OC)S(=O)(=O)c1cccc(C(=O)Nc2nnc(C3CC3)s2)c1,·,·,·,7%,·,2%
COc1ccccc1-c1c(C(F)(F)F)oc2cc(OS(C)(=O)=O)ccc2c1=O,-2%,25*,39,6%,-6%,9%
OCC1(Cc2ccccc2)CCN(Cc2cnc(-c3ccc(Cl)cc3)nc2)CC1,-3%,39*,91*,4%,2%,0%
N#C/C(=C\c1ccc(Sc2ccccc2)o1)c1nc2ccccc2[nH]1,-7%,41*,127*,-17%,-5%,1%
O=C(Nc1ccccc1)Nc1sccc1-c1nc2ccccc2s1,3%,17,63*,0%,9%,2%
Cc1nn2cc(-c3cccc(Cl)c3)cnc2c1Cl,-4%,33*,124*,-1%,·,2%
COc1ccc(S(=O)(=O)c2c(Nc3ccccc3F)sc(C(=O)c3cccc(OC)c3)c2N)cc1,·,·,·,3%,·,·
O=C(CNC(=O)c1ccccc1F)c1ccccc1,-13%,34*,42,-3%,2%,-10%
CCOC(=O)C(=O)Nc1ccc(OCc2ccccc2)cc1,-5%,3,-4,-1%,-6%,-2%
CCOc1ccc(-c2noc(-c3cccnc3)n2)cc1OCC,1%,1,12,1%,-1%,0%
O=C(COC(=O)c1ccccc1Nc1ccccc1)NCc1ccco1,6%,16*,26,-3%,-13%,10%
CCOCC(=O)Nc1nc2ccc(S(C)(=O)=O)cc2s1,-6%,33*,54*,1%,13%,2%
Cc1ccc(/C(N)=N/OC(=O)CSc2ccccc2)cc1,-2%,60*,79*,5%,-5%,-2%
SMILES,LmPK inhibitor,CHX counter,Shiga toxin inh,TbPYK inhibitor,NS1 function inh,SARS PLP yeast
COc1cc(-c2cc(C(=O)Nc3nc4ccccc4s3)c3ccccc3n2)cc(OC)c1OC,-2%,18*,3,0%,8%,6%
CC1=NN(c2ccc(C)c(C)c2)C(=O)/C1=C\C=C\c1ccc([N+](=O)[O-])o1,-12%,44*,88*,-12%,·,-6%
Cc1cccc(NC(=O)CN2C(=O)CCn3nc(-c4cccn4C)cc32)c1C,·,·,·,-8%,·,·
Cc1ccc(S(=O)(=O)N2CCN(C(=O)CN3C(=O)c4ccc([N+](=O)[O-])cc4C3=O)CC2)cc1C,·,·,·,0%,·,2%
COc1ccccc1-c1ccc(SCc2ccc(F)cc2)nn1,-5%,39*,65*,3%,·,-2%
O=C(NC1CCc2ccccc21)c1cc(COc2ccc(F)cc2F)on1 (configuration not stated),6%,-3,29,3%,2%,0%
CN(C)c1ccc(-c2cc[nH]c(=O)c2N)cc1,·,23,3,·,·,·
Cc1ccc(NC(=S)N2CCCCCC2)cc1,0%,37*,75*,-4%,-2%,0%
C=C1C(=O)OC(CCCCCCCC)C1C(=O)O (configuration not stated),·,-4,-9,·,·,·
O=C(Nc1cc(Cl)ccc1Oc1ccccc1)c1cnccn1,0%,-3,-8,0%,-6%,1%
COc1ccccc1CNCc1ccc2c(c1)OCO2,·,·,·,-7%,·,·
COc1ccccc1OCC(=O)N(Cc1nnc(-c2ccccc2Cl)o1)C1CC1,·,·,·,0%,·,·
Cc1cnc(NC(=O)C2CC=CCC2)s1 (configuration not stated),-6%,24*,45*,2%,6%,2%
CCCCn1c(-c2sccc2C)n[nH]c1=S,32µM*,-3,-9,?,0%,1%
CCc1ccc(OCC(=O)N(Cc2ccc(C(C)C)cc2)C2CCS(=O)(=O)C2)cc1 (configuration not stated),·,·,·,8%,·,·
CCc1ccc(NC(=O)Cc2ccc(OC)cc2)cc1,-1%,28*,41*,·,-5%,-18%
CCOc1ccc2oc(=O)cc(CN3CCN(C(=O)c4ccc(OC)c(OC)c4)CC3)c2c1,·,·,·,4%,·,·
COc1cc(/C=N/O)ccc1OCc1ccc(C(=O)O)cc1,?,54*,21,4%,0%[9.22 µM],-8%
Cc1ccc(/C=N/NC(=O)c2ccc(Cn3cc([N+](=O)[O-])cn3)o2)cc1,0%,15,21*,5%,-1%,-6%
O=C1NC(c2cccc(Br)c2)=N/C1=C\c1ccco1,3%,70*,86*,1%,22%,-18%
CCc1ccc(NC(=O)C(=O)NCC2CCCN2S(=O)(=O)c2ccccc2)cc1 (configuration not stated),·,·,·,-5%,·,-1%
Cc1cccc(NC(=O)CN2C(=O)CSc3ccc(S(=O)(=O)N4CCCC4)cc32)c1C,·,·,·,-2%,·,·
CCOc1ccc(NC(=O)c2ccc(S(=O)(=O)N(C)C)cc2)cc1,-2%,12,-4,7%,9%,3%
O=C(NNC(=O)c1ccccc1Cl)c1ccccc1Cl,-9%,18*,17,0%,3%,1%
c1ccc(CN2CCN(C3=Nc4cccc5cccc3c45)CC2)cc1,0%,18*,48,4%,-50%,1%
O=C(Nc1nccs1)c1cccnc1Cl,0%,-2,3,-2%,7%,0%
C=CCc1ccc(OCCCCNC2CCCC2)c(OC)c1,0%,-4,-14,44%,-1%,0%
CC(=O)c1c(C)[nH]c(C(=O)Nc2cccc(C#N)c2)c1C,-1%,1,52,3%,6%,1%
